Results taken from PubChem BioAssay (Tox21).
Records with an inconclusive call do not appear. Entries that show only a call come without a potency. Calls of active or inactive are those of the source. Calls come from the whole dose curve; as a rule, active = well fitted inhibition curve with a large enough effect in the signal ratio in the repeat runs (not every such curve was filed as active); inconclusive = weak or mixed curves; inactive = flat fitted curve, though single readings scatter; the % refers to the signal ratio.

target: Progesterone receptor (Homo sapiens) (UniProt P06401); assay: qHTS assay to identify small molecule antagonists of the progesterone receptor (PR) signaling pathway (AID 1346795); conditions: PR-UAS-bla HEK293T, beta-lactamase FRET ratio, 16 h; series mostly up to 92.4 µM
Sequence (P06401 whole entry, looked up): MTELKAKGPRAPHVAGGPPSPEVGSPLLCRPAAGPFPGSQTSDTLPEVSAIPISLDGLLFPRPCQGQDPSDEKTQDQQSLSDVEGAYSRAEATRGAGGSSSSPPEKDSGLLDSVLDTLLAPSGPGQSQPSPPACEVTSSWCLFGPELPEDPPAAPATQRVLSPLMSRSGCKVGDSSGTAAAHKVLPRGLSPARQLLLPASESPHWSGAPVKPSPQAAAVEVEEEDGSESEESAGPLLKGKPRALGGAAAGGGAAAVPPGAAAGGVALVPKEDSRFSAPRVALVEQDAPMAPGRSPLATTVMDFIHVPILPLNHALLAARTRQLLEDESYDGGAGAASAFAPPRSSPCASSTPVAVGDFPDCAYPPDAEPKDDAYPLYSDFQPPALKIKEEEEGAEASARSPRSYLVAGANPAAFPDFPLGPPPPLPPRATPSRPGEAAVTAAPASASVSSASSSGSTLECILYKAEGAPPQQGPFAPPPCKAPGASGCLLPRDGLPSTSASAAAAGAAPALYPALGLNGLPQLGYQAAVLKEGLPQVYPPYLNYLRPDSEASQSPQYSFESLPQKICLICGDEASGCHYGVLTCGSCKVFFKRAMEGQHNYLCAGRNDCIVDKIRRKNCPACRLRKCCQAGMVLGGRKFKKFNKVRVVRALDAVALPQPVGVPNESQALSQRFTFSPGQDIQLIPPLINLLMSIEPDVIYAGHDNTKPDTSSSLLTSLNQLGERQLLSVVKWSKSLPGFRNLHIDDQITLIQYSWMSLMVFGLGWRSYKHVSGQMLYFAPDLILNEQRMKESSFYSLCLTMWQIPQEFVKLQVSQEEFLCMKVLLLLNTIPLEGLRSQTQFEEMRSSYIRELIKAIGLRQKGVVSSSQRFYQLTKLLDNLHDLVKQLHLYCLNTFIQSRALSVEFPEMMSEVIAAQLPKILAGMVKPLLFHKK
Description: National Center for Advancing Translational Sciences [NCATS]
NIH Chemical Genomics Center [NCGC]
U.S. Environmental Protection Agency [EPA]
National Institutes of Environmental Health Sciences [NIEHS]
National Toxicology Program [NTP]
U.S. Food and Drug Administration [FDA]
Progesterone receptor (PR), a nuclear hormone receptor, plays an important role in development, metabolic homeostasis and reproduction. […] Endocrine disrupting chemicals (EDCs) and their interactions with steroid hormone receptors like PR causes disruption of normal endocrine function. To identify the compounds that inhibit PR signaling, a PR-UAS-bla GripTite cell line i.e. PR-UAS-bla HEK293T (Invitrogen, Carlsbad, CA, USA) containing a beta-lactamase reporter gene under the control of an Upstream Activator Sequence (UAS) was used to screen Tox21 10K compound library.
Tox21 Assay Protocol Summary:
PR-UAS-bla HEK293T cells were dispensed at 3,000 cells/4 uL of assay medium containing 2% charcoal stripped FBS per well into black wall/clear-bottom 1536-well plates using a Multidrop Combi (ThermoFisher Scientific, Waltham, MA) dispenser. After the assay plates were incubated at a 37C and 5% CO2 for 6 hr, 23 nL of compounds dissolved in DMSO, positive controls or DMSO only was transferred to the assay plate by a Pintool station (Kalypsys, San Diego, CA), followed by addition of 1 uL (1nM as final concentration) of Promegestone (R5020) in assay medium using a BioRAPTR FRD (Flying Reagent Dispenser, Aurora Discovery, San Diego, CA). The plates were incubated at 37C and 5% CO2 for 16 hr. Then 1 uL of LiveBLAzer B/G FRET substrate was added using a FRD. After the plates were incubated at room temperature for 2 hours, fluorescence intensity was measured by an Envision plate reader (PerkinElmer, Shelton, CT).
Potency is the fitted concentration of half-maximal effect.

Compound	Potency
O=C1c2ccccc2C(=O)C1c1ccccc1	inactive
COc1cc(NS(=O)(=O)c2ccc(N)cc2)nc(OC)n1	inactive
C=CC(OCC)OCC	inactive
O=C(CCNNC(=O)c1ccncc1)NCc1ccccc1	inactive
NS(=O)(=O)c1cc2c(cc1Cl)CN(C1CCCCC1)C2=O	inactive
CCOC(=O)[C@H](CCc1ccccc1)N[C@@H](C)C(=O)N1C(=O)N(C)C[C@H]1C(=O)O	inactive
Cc1cc(Cl)c(C)cc1Cl	inactive
OCCC(F)(F)C(F)(F)C(F)(F)C(F)(F)C(F)(F)C(F)(F)C(F)(F)C(F)(F)F	inactive
CC(C(=O)O)c1ccc2c(c1)CC(=O)c1ccccc1S2 (stereo not given)	inactive
O=C(OCC(COC(=O)c1cccnc1)(COC(=O)c1cccnc1)COC(=O)c1cccnc1)c1cccnc1	inactive
O=C(O)C(=O)Cc1ccccc1	inactive
CC(C)(C)c1cc(CCC(=O)NN)cc(C(C)(C)C)c1O	inactive
CCCCCCCCC(=O)Cl	inactive
CCCCN	inactive
CCCCCCCCCCCCCC	inactive
CC(S)C(=O)NCC(=O)O (stereo not given)	inactive
Nc1ncnc(Nc2ccccc2)n1	inactive
CCOC(=O)/C=C/c1ccccc1	inactive
COc1ccc(S(=O)(=O)N2c3ccc(Cl)cc3[C@@](O)(c3ccccc3Cl)[C@H]2C(=O)N2CCC[C@@H]2C(N)=O)cc1OC	inactive
O=S(=O)(O)c1ccc2cc(O)c(S(=O)(=O)O)cc2c1	inactive

Compound	Potency
O=P(O)(O)OP(=O)(O)O	inactive
c1ccc2nccnc2c1	inactive
Cc1ccsc1/C=C/C1=NCCCN1C	inactive
CC1(C)S[C@@H]2[C@H](N=CN3CCCCCC3)C(=O)N2[C@H]1C(=O)O	inactive
NS(=O)(=O)c1ccc(NC(=O)CCC(=O)O)cc1	inactive
CC(=O)/C=C/C1C(C)=CCC(C)C1(C)C (stereo not given)	inactive
Cc1cccc(OCC(O)CNC(C)(C)C)c1C (stereo not given)	inactive
Cc1ccc2ccc(Cl)cc2n1	inactive
CCCCCCCCCCl	inactive
CC(C)N(c1ccccc1)C(C)C	inactive
CN=C(NC#N)Nc1ccc(C2=NNC(=O)CC2C)cc1 (stereo not given)	inactive
COc1cc(C(=S)N2CCOCC2)cc(OC)c1OC	inactive
OCCN(CCO)c1cccc(Cl)c1	inactive
Cc1ccccc1N=O	inactive
CNC(=O)[C@H]1O[C@@H](n2cnc3c(NCc4cc(Cl)ccc4OCc4cc(C)no4)ncnc32)[C@H](O)[C@@H]1N	inactive
O=S(=O)(O)c1cc(O)c2ccc(Nc3ccccc3)cc2c1	inactive
Nc1ccc2cc(S(=O)(=O)O)cc(O)c2c1	inactive
CC(C)=O	inactive
CCOc1cc([N+](=O)[O-])c(OCC)cc1N1CCOCC1	27.3 µM (active)
OCCCCC(O)CO (stereo not given)	inactive
